# SMN2 splice enh: increases expression of the SMN2 splice variant. HEK293 SMN2-luciferase splicing reporter, luminescence, 30-36 h. Potency, µM (series often up to 46.1 µM), for the others: top-dose activity change, positive = activation, most hits filed as activators. actives 2.8% (n = 210,000); note: % of control where 0% means no effect; nearly all actives have a fitted effect of over 55% in size
#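 HEK293 cells carry an SMN2 minigene-luciferase reporter in which exon 7 inclusion puts luciferase in frame. Cells were seeded at 2000 cells/well, attached for 10-12 hours, then exposed to compounds for 30-36 hours at 37C before ONE-Glo luminescence.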
# Rab9 promoter act: Rab9 promoter activation | AID 485297 | Huh7 Rab9 promoter-luciferase reporter, luminescence, 24 h | Potency, µM (top dose mostly 9.22 µM), for the others: top-dose activation, negative = inhibition, actives largely listed as activators | actives 2.8% (n = 320,000); note: % of control where 0% means no effect; nearly all actives have a fitted effect of over 60% in size
#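 Huh7 cells stably carrying Rab9 promoter–luciferase reporter, plated 1500 cells/well, compound added after 2 h and incubated 24 h at 37 °C; luciferase luminescence then read after 10 min with detection reagent.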
# ELG1 genotoxic: induces genotoxicity in HEK293T cells with luciferase-tagged ELG1; HEK293T ELG1-luciferase reporter, luminescence, 16 h; Potency, µM (titrated, usually from 46 µM), without a hit: top-dose activity change, positive = activation, actives largely listed as activators; actives 1.3% (n = 330,000); AID 504466; note: % of control where 0% means no effect; nearly all actives have a fitted effect of over 60% in size
#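 Genotoxic stress is detected as increased luminescence from luciferase-tagged ELG1 in HEK293T cells, measured with ONE-Glo after a 16 hr treatment at 37 °C.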
# KinaseGlo FLuc: blocks Kinase-Glo luciferase, a counter-screen artifact | Q27757 | Kinase-Glo luciferase, ATP luminescence, 8 min | Potency, µM (doses to about 38.3 µM), without a hit: top-dose activity change, negative = inhibition, most hits filed as inhibitors | actives 0.28% (n = 200,000) | AID 1379; note: % is set by controls: 0 for no effect and ±100 for the full control effect; nearly all actives have a fitted effect of over 60% in size
#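 Recombinant Kinase-Glo luciferase, 10 uM ATP (linear range), luciferin; imidazole pH 7.2 / KCl / MgCl2 / Tween / BSA buffer; 8 min RT; luminescence.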
# NPC1 promoter act: activators of NPC1 promoter; Potency, µM (doses to about 9.22 µM), for the others: at the highest dose activation, actives largely listed as activators; AID 485313; actives 2.4% (n = 320,000); Huh7 NPC1 promoter luciferase reporter, 24 h; note: % of control where 0% means no effect; nearly all actives have a fitted effect of over 60% in size
#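 Quantitative HTS used a cell-based reporter: Huh7 cells stably bearing the NPC1 promoter upstream of luciferase were treated with compounds for 24 h, and promoter activation was read as luminescence.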
# FLuc counter: counter-screen for miR-21 project: firefly luciferase inhibitors or activators. purified FLuc, Km substrates, luminescence inhibition. Potency, µM (titrated, usually from 57.5 µM), inactives show at the highest dose activity change, negative = inhibition, actives largely listed as inhibitors. actives 6.9% (n = 360,000);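 note: plate controls were vehicle for no effect and reference inhibitor for full effect; nearly all actives have a fitted effect of over 55% in size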
# Target sequence (P08659 whole entry, looked up): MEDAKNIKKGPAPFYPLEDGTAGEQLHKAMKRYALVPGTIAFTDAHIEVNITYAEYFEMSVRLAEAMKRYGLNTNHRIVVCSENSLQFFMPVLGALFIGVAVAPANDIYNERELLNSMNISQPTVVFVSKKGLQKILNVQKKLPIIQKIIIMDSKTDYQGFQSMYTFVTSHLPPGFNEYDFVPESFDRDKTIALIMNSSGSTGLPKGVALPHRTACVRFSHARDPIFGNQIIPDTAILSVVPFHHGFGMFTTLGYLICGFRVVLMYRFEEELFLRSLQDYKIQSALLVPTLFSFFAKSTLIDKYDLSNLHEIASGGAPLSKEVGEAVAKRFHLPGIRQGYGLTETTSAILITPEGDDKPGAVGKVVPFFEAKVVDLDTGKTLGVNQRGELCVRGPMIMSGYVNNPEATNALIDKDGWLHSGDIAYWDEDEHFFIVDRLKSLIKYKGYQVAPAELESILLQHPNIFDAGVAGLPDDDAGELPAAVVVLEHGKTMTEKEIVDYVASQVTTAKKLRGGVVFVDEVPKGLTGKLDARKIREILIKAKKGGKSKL
#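 Purified P. pyralis luciferase (10nM final) with 10uM D-luciferin and 10uM ATP (Km levels) in 50mM Tris acetate pH 7.5, 10mM Mg acetate, 0.01% Tween-20, 0.05% BSA; qHTS 6-point titration, ~60 µM downward; luminescence read.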
# Numbers without * were called inactive; ? = inconclusive; / = no result shown; [ ] = dose if it differs, or a comment. Hits are enriched below; roughly 7.4% of the tested compounds scored in any of these assays. Calls come from the whole dose curve; as a rule, active = well fitted curve in the direction sought with a large enough effect; inconclusive = small, poorly fitted or top-dose-only effect, or another doubt; inactive = no such curve, though single readings can be large; an effect the other way counts as inactive or inconclusive. Potency is the fitted concentration of half-maximal effect.
SMILES,SMN2 splice enh,Rab9 promoter act,ELG1 genotoxic,KinaseGlo FLuc,NPC1 promoter act,FLuc counter
COC(=O)c1sc(-c2ccc(Cl)cc2)cc1NC(=O)COCC(=O)O,/,3%,5%,/,3%,?
CCCc1ccc2oc(C(=O)N(Cc3nccn3C)C(C)C)c(C)c2c1,/,27%,13%,/,18%,?
CC(=O)c1ccc(NC(=O)c2ccn[nH]2)cc1,11µM*,3.5µM*,10µM*,-28%,2µM*,9.5µM*
Cc1ccc(C)n1-c1nnc(N2CCCC(C(=O)Nc3ccc(C(C)C)cc3)C2)s1 (configuration not stated),-4%,/,/,/,/,3%
COC(=O)c1cc(Cl)ccc1NC(=O)CSc1ncc(S(=O)(=O)c2ccc(Br)cc2)c(=O)[nH]1,1%,/,/,/,/,11µM*
COc1ccc(-c2cc(C(F)(F)F)nc(SCCC(=O)Nc3ccc(OC)c(OC)c3)n2)cc1,-10%,/,/,/,/,0%
Cc1nc2nc(SCC(=O)NCc3ccccc3)nn2c(C)c1Cc1ccccc1Cl,-12%,/,/,/,/,0%
COCCn1c(CCC(=O)Nc2ccc(OC)c(OC)c2)nc2cccnc21,1%,/,/,/,/,-1%
O=C(Nc1nn[nH]n1)c1nc(-c2ccccc2)cc(=O)[nH]1,-4%[9.22 µM],/,/,-1%[7.66 µM],/,/
C=CCNc1ncnc2c1[nH]c1ccc(Cl)cc12,-80%,30%,?,-3%,5%,12µM*
CCc1ccc(CN(Cc2ccco2)c2cnc(S(C)(=O)=O)nc2C(=O)Nc2cccc(C)c2)cc1,/,/,/,/,/,4%
CCOc1ccc(NC(=O)CN2CCN(CC(=O)Nc3ccc4c(c3)OCCO4)CC2)cc1,7%,-4%,1%,2%,2%,2%
CC(C)(C)n1ncc2c(=O)n(CC(=O)NCc3ccccc3)cnc21,2.8µM*,?,?,0%,0.45µM*,4.8µM*
COc1ccc(C)cc1NC(=O)c1cc2ccccc2o1,17%,-1%,7%,-3%,5%,15µM*
COc1cccc2sc(Nc3nc(-c4ccccn4)cs3)nc12,/,?,9%,/,21%,12µM*
COc1cc(Cl)ccc1OCc1cc(C(=O)N2CCC(N(C)C)C2)no1 (configuration not stated),/,-3%,4%,/,1%,-17%
COc1ccc(-c2cc(-c3ccccc3)nc3c2COc2ccc(F)cc2-3)cc1,-2%,/,/,/,/,-6%
O=C(COc1ccccc1Cl)NC(=O)NC1CCCC1,-10%,?,?,-1%,16%,13µM*
Cc1ccc(C=Nc2ccc(N(C)C)cc2)o1,-7%,8%,21µM*,-25%,7%,0.27µM*
COc1ccc(/C=C2\SC(=S)N(CCC(=O)Nc3ccc(C(=O)O)cc3)C2=O)cc1,/,0%,?,/,12%,3µM*
COc1cc(NC(=O)CSc2nc(-c3ccc(C(C)C)cc3)no2)cc(OC)c1,/,/,/,/,/,2.7µM*
CCCN(CCC)C(=O)c1cc(-c2ccc3c(c2)OCO3)nc2ccccc12,-17%,-1%,-15%,12%,-2%,?
CN(C)c1ccc(C(=O)c2ccc(N(C)C)c3ccccc23)cc1,?,-19%,?,-3%,-7%,15µM*
CSCc1ccc(C(=O)Nc2cccc(C)c2C)cc1,20µM*,?,?,-3%,?,12µM*
O=C(NCCc1ccc(Cl)cc1)c1n[nH]c2ccccc12,12%,?,5%,-4%,23%,?
SMILES,SMN2 splice enh,Rab9 promoter act,ELG1 genotoxic,KinaseGlo FLuc,NPC1 promoter act,FLuc counter
C=CCn1c(=S)[nH]c2nc3c(cc2c1=O)CCCC3,-14%,16%,16µM*,-14%,19%,-16%
Cc1cccc(NC(=O)CCNC(=O)c2ccc(Br)cc2)c1,/,?,?,/,27%,13µM*
Cn1c(SCC#N)nnc1-c1ccc2c(c1)OCO2,-9%,-3%,4%,-4%,-1%,0%
CCO/N=C(\N)c1[nH]ncc1Br,/,1%,2%,/,-2%,0%
Oc1ccc(C=Nc2ccccc2-c2nc3ccccc3[nH]2)cc1,13µM*,13%,9%,-17%,?,27µM*
Cn1nnc(NC(=O)c2ccc(C(C)(C)C)cc2)n1,22µM*,1.6µM*,?,-8%,3.2µM*,3.4µM*
CC(C)Oc1ccc2c(=O)cc(-c3ccccc3)oc2c1,6.3µM*,/,/,-6%,/,/
O=C(Nc1ccccc1)Nc1cccc(-c2nnco2)c1,/,17%,-3%,/,3%,15µM*
Cc1cc(N2CCN(c3ccc(F)cc3)CC2)n2nc(-c3ccc(Cl)cc3)nc2n1,11%,/,/,/,/,-2%
COc1cc(OC)c(C(=O)O/N=C(\N)c2cccc(C)c2)cc1OC,/,1%[1.84 µM],6%,/,4%,?
c1ccc(CNc2oc(-c3ccccc3)nc2-c2ccccc2)cc1,-1%,/,/,-3%,/,/
CC(C)c1ccc(OCC(=O)Nc2cccc(C(=O)Nc3ccccc3C(=O)O)c2)cc1,14%,-4%,2%,-1%,0%,21µM*
CCC(=O)c1ccc(-c2ccccc2)cc1,?,2%,?,-4%,3%,15µM*
CCC(Sc1ncccc1C(=O)Oc1ccccc1Cl)C(=O)Nc1ccccc1OC (configuration not stated),/,/,/,/,/,1%
O=C(COC(=O)c1ccc2ncsc2c1)Nc1cccc(Cl)c1,/,-2%,0%,/,-30%,0%
CCc1ccc2[nH]c(C(=O)Nc3ccc4c(c3)OCO4)cc2c1,/,26%,14%,/,?,2.7µM*
CCN(Cc1ccccc1)C(=O)C(CC(C)C)NS(=O)(=O)c1ccc2c(c1)CCN2C(C)=O (configuration not stated),0%,/,/,/,/,1%
COc1ccccc1/C=C/C=N/n1c(-c2cc(C)[nH]n2)n[nH]c1=S,0%,1%,3%,1%,-1%,21µM*
O=C(Nc1cc(C(F)(F)F)ccc1Cl)c1cnn(-c2ccccc2)c1-n1cccc1,/,/,/,/,/,-7%
O=C(Nc1ccc(Br)cn1)c1ccc2ccccc2c1,/,1.1µM*,?,/,1.6µM*,1.9µM*
CCOc1ccc(CCNC(=O)c2ccc(CS(=O)Cc3ccc(Cl)cc3)o2)cc1 (configuration not stated),/,1%,-6%,/,4%,?
O=C(Nc1ncc(Cc2cccc(C(F)(F)F)c2)s1)C1CCCO1 (configuration not stated),/,21%,0%,/,13%,?

# Bioassay records from PubChem BioAssay.
